Data as given in PubChem BioAssay (NCI).
About 83,000 compounds went through this panel and 20% of them were active in at least one assay; those are over-represented in the sample as a whole.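 Compound tested at a single concentration for 48 hours in 96-well plates; a percent growth value below 10 was scored as active.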 Unmarked numbers belong to inactive results. Activity calls are given as the source filed them.

Tests used:
Assay in all cases: NCI-60 one-dose screen, 48 h (100 = growth as untreated, 0 = no growth, -100 = all killed)
Conditions in all cases: 10 µM unless noted
[1] = tested on: RPMI-8226 leukemia
[2] = tested on: OVCAR-8 ovarian
[3] = tested on: OVCAR-5 ovarian
[4] = tested on: OVCAR-4 ovarian
[5] = tested on: SK-OV-3 ovarian
[6] = tested on: IGROV1 ovarian
[7] = tested on: OVCAR-3 ovarian
[8] = tested on: HS 578T breast
[9] = tested on: NCI/ADR-RES ovarian
[10] = tested on: T-47D breast

COc1ccc(-c2csc(NC(=O)c3cc(O)c(O)c(O)c3)n2)cc1
growth [1]: 41.1%
growth [2]: 57.6%
growth [3]: 86.1%
growth [4]: 58.6%
growth [5]: 77.5%
growth [6]: 46.4%
growth [7]: 72.6%
growth [8]: 101%
growth [9]: 62.2%
growth [10]: 44.7%

CCOc1nc(-c2ccccc2)cc2c(O)c(-c3nnco3)[nH]c(=O)c12
growth [1]: 48.3%
growth [2]: 30.6%
growth [3]: 101%
growth [4]: 51.5%
growth [5]: 59.3%
growth [6]: 36.7%
growth [7]: 27.8%
growth [8]: 68%
growth [9]: 25.5%
growth [10]: 2.73% (active)

CCCOc1ccc2c(c1)CC[C@@H]1[C@@H]2CC[C@@]2(C)[C@H]1CC[C@]2(C)O
growth [1]: 56.5%
growth [2]: 74%
growth [3]: 76.7%
growth [4]: 81%
growth [5]: 75.3%
growth [6]: 118%
growth [7]: 104%
growth [8]: 85%
growth [9]: 79.7%
growth [10]: 83.4%

Cc1cc(C)n(C(=O)c2nn(-c3ccc(Cl)cc3)cc2O)n1
growth [1]: -0.413% (active)
growth [2]: 26.3%
growth [3]: 64.1%
growth [4]: 67.7%
growth [5]: 87.5%
growth [6]: 25.3%
growth [7]: 50.9%
growth [8]: 7.1% (active)
growth [9]: 22.6%
growth [10]: 46.3%

CN1C(=O)C(=Cc2cn(Cc3ccccc3)c3ccc(Br)cc23)C(=O)N(C)C1=O
growth [1]: 92.6%
growth [2]: 97.9%
growth [3]: 14%
growth [4]: 107%
growth [5]: 90.4%
growth [6]: 97.3%
growth [7]: 103%
growth [8]: 113%
growth [9]: 96.9%
growth [10]: 83.7%

CN(C)c1nc(-c2ccco2)n2nc(-c3ccco3)cc2n1
growth [1]: 65.1%
growth [2]: 92.8%
growth [3]: 108%
growth [4]: 80.1%
growth [5]: 98.7%
growth [6]: 72.4%
growth [7]: 92.9%
growth [8]: 78.1%
growth [9]: 90.7%
growth [10]: 38%

COc1cc2c(cc1OC)C1CCN3C(=O)CCC3N1CC2 (centres undefined)
growth [1]: 102%
growth [2]: 113%
growth [3]: 109%
growth [4]: 116%
growth [5]: 112%
growth [6]: 125%
growth [7]: 113%
growth [8]: 97.9%
growth [9]: 99.6%
growth [10]: 105%

ClC1C2CC(c3ccccc32)C1Cl (centres undefined)
growth [1]: 97.6%
growth [2]: 113%
growth [3]: 102%
growth [4]: 112%
growth [5]: 115%
growth [6]: 118%
growth [7]: 113%
growth [8]: 113%
growth [9]: 106%
growth [10]: 103%

COc1ccccc1[C@H]1c2[nH]c3ccccc3c2C[C@H]2C(=O)N(CCCCCCC(=O)NO)CC(=O)N12
growth [1]: -1.71% (active)
growth [2]: 36.9%
growth [3]: 26.4%
growth [4]: 58.1%
growth [5]: 61.7%
growth [6]: 41.1%
growth [7]: 48.2%
growth [8]: 53.6%
growth [9]: 72.4%
growth [10]: 18.2%

CC[N+](C)(CC)CCCC(C)Nc1ccnc2cc(Cl)ccc12 (centres undefined)
growth [1]: 106%
growth [2]: 100%
growth [3]: 119%
growth [4]: 112%
growth [5]: 111%
growth [6]: 110%
growth [7]: 101%
growth [8]: 104%
growth [9]: 112%
growth [10]: 101%

Cc1ccc(C(C)C)cc1NC(=O)Nc1ccc([N+](=O)[O-])cc1
growth [1]: -61.9% (active)
growth [2]: 15.2%
growth [3]: 26.8%
growth [4]: 28.2%
growth [5]: 7.01% (active)
growth [6]: 6.68% (active)
growth [7]: -21.9% (active)
growth [8]: 14.7%
growth [9]: -10.7% (active)
growth [10]: 0.428% (active)

CCOC(=O)C1C(=O)OC2CCCCC21 (centres undefined)
growth [1]: 99.9%
growth [2]: 99.5%
growth [3]: 117%
growth [4]: 102%
growth [5]: 109%
growth [6]: 103%
growth [7]: 126%
growth [8]: 105%
growth [9]: 116%

CCC1=C(c2ccc(OC)cc2)C(C)Oc2cc(OC(C)=O)ccc21 (centres undefined)
growth [1]: 75.6%
growth [2]: 68.8%
growth [3]: 128%
growth [4]: 72.4%
growth [5]: 80.6%
growth [6]: 104%
growth [7]: 86.9%
growth [8]: 83.5%
growth [9]: 75.6%
growth [10]: 65.4%

CC(C)c1ccc(C(=O)Nc2sc3c(CN(C)C)c(O)ccc3c2C(N)=O)cc1
growth [1]: -31.8% (active)
growth [2]: 51.5%
growth [3]: 59.4%
growth [4]: 48.5%
growth [5]: 70.6%
growth [6]: 27.3%
growth [7]: 62.7%
growth [8]: 69.1%
growth [9]: 51.6%
growth [10]: 54.2%

CSc1nc2c(c(=O)[nH]1)C(c1ccc(Cl)cc1)C1=C(N2)/C(=C/c2ccc(Cl)cc2)CNC1 (centres undefined)
growth [1]: -13.4% (active)
growth [2]: 31.6%
growth [3]: 105%
growth [4]: 33.1%
growth [5]: 87.4%
growth [6]: 26.1%
growth [7]: 4.17% (active)
growth [8]: 68.7%
growth [9]: 74.5%
growth [10]: 54.3%

O=C(COC(=O)[C@H](C[Se][Se]C[C@H](NC(=O)c1ccc(Br)cc1F)C(=O)OCC(=O)c1ccc(F)cc1)NC(=O)c1ccc(Br)cc1F)c1ccc(F)cc1
growth [1]: -44.3% (active)
growth [2]: -100% (active)
growth [3]: -68.7% (active)
growth [4]: -95.7% (active)
growth [5]: -81% (active)
growth [6]: -100% (active)
growth [7]: -100% (active)
growth [8]: -16% (active)
growth [9]: -82.8% (active)
growth [10]: -67% (active)

Cc1cc(C(C)(C)c2cc(C)c(O)c(CN(C)C)c2)cc(CN(C)C)c1O
growth [1]: 84.1%
growth [2]: 89.4%
growth [3]: 102%
growth [4]: 99.1%
growth [5]: 104%
growth [6]: 78.9%
growth [7]: 85.7%
growth [8]: 76.1%
growth [9]: 95.7%
growth [10]: 107%

C[N+]1(CCc2ccccc2)CCC(CCC2CC[N+](C)(CCc3ccccc3)CC2)CC1 (centres undefined)
growth [1]: 126%
growth [2]: 97%
growth [3]: 104%
growth [4]: 103%
growth [5]: 107%
growth [6]: 105%
growth [7]: 107%
growth [8]: 103%
growth [9]: 105%
growth [10]: 102%

CN1CCN(Cc2ccc(NC(=O)c3[nH]ncc3Nc3ccnc4ccnn34)cc2)CC1
growth [1]: 111%
growth [2]: 61.8%
growth [3]: 94%
growth [4]: 62.1%
growth [5]: 29.1%
growth [6]: 58.3%
growth [7]: 53.7%
growth [8]: 63%
growth [9]: 107%
growth [10]: 63.2%

C/C(=C\CCc1ccoc1)CC/C=C(\C)CCCN1CCC(CO)CC1
growth [1]: 3.35% (active)
growth [2]: 77.7%
growth [3]: 76.4%
growth [4]: 52.5%
growth [5]: 65.1%
growth [6]: 67.8%
growth [7]: 82.4%
growth [8]: 57.5%
growth [9]: 73.4%
growth [10]: 35.9%

CO[C@H]1CC(O[C@@H]2/C(C)=C/C[C@@H]3C[C@@H](C[C@]4(CC[C@H](C)[C@@H](C5CCCCC5)O4)O3)OC(=O)[C@@H]3C=C(C)/C(=N/O)[C@H]4OC/C(=C\C=C\[C@@H]2C)[C@]43O)O[C@@H](C)C1O (some centres undefined)
growth [1]: -28.8% (active)
growth [2]: -51.3% (active)
growth [3]: -83% (active)
growth [4]: -88.5% (active)
growth [5]: -98.4% (active)
growth [6]: -47.4% (active)
growth [7]: -98.3% (active)
growth [8]: -43.7% (active)
growth [9]: -76.3% (active)
growth [10]: -78.1% (active)

COc1cc(OC)c2sc(-c3ccc(-n4cncc4-c4ccc(N)cc4)cc3)nc2c1
growth [1]: 64%
growth [2]: 77.4%
growth [3]: 100%
growth [4]: 63.1%
growth [5]: 120%
growth [6]: 104%
growth [7]: 77.6%
growth [8]: 103%
growth [9]: 68.9%
growth [10]: 60.6%

COc1ccc2c(c1)C(=O)/C(=C/c1ccc([N+](=O)[O-])s1)O2
growth [1]: -12% (active)
growth [2]: -5.24% (active)
growth [3]: 32.9%
growth [4]: -45% (active)
growth [5]: 74.6%
growth [6]: -58.3% (active)
growth [7]: -35.7% (active)
growth [8]: -6.61% (active)
growth [9]: 27.3%
growth [10]: -49.1% (active)

O=C(Nc1ccc(Cl)cc1)Nc1ccc(Oc2nncc3ccccc23)cc1
growth [1]: -0.0795% (active)
growth [2]: 19.4%
growth [3]: -16% (active)
growth [4]: -20.8% (active)
growth [5]: 56.7%
growth [6]: 8.16% (active)
growth [7]: -62.8% (active)
growth [8]: 37.5%
growth [9]: 37.6%
growth [10]: 10.2%

O=C(Nc1ccc(Oc2ccc(NC(=O)Nc3ccc([N+](=O)[O-])cc3)cc2)cc1)Nc1ccc([N+](=O)[O-])cc1
growth [1]: -53.5% (active)
growth [2]: 10.1%
growth [3]: 6.63% (active)
growth [4]: 34.5%
growth [5]: 12.8%
growth [6]: -13.2% (active)
growth [7]: 8.26% (active)
growth [8]: 23.3%
growth [9]: 8.82% (active)
growth [10]: 1.54% (active)

Clc1ccc([C@@H]2C[C@@H]3Cc4cc(Br)c5ccccc5c4N2O3)c(Cl)c1
growth [1]: 89.3%
growth [2]: 98.3%
growth [3]: 101%
growth [4]: 84.7%
growth [5]: 79.5%
growth [6]: 79.4%
growth [7]: 41.6%
growth [8]: 92.3%
growth [9]: 55.5%
growth [10]: 96.9%

Nc1ccc2c3c(cccc13)-c1ccccc1-2
growth [1]: 33.9%
growth [2]: 99.1%
growth [3]: 99.8%
growth [4]: 86.1%
growth [5]: 99.6%
growth [6]: 84%
growth [7]: 88.4%
growth [8]: 89.2%
growth [9]: 95.2%
growth [10]: 92.3%
